This is an account of results in ChEMBL document CHEMBL1961873, “Compounds: GSK PKIS; Assays: Nanosyn kinase panel” (2012).

The structures appear in SMILES notation.

Assay [1] concerns the target Calcium/calmodulin-dependent protein kinase type II subunit alpha (Homo sapiens) (UniProt Q9UQM7). Conditions: at 1 µM.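 Note: reported value is a mean percent inhibition of CAMK2A.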
Assay [2] has as its target Calcium/calmodulin-dependent protein kinase type II subunit delta (Homo sapiens) (UniProt Q13557). The settings on record: at 0.1 µM.
Assay [3] has the same target. Conditions: at 1 µM.
The target in assay [4] is T1, Calcium/calmodulin-dependent protein kinase type IV (Homo sapiens) (UniProt Q16566).
T1 sequence (whole entry): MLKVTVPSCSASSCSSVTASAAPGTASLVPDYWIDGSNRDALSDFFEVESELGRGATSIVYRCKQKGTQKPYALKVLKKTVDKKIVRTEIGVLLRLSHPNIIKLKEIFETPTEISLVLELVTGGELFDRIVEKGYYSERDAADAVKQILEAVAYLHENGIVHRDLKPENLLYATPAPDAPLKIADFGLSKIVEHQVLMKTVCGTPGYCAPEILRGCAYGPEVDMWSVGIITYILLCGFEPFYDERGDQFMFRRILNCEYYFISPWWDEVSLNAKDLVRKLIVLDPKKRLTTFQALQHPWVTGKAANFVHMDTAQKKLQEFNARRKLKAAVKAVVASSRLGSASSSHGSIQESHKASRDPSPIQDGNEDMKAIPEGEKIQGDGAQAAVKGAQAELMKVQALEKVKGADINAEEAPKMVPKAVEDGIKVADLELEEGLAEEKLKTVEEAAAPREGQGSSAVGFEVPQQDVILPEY
The settings on record: at 0.1 µM.

Assay [5] has as its target T1, Calcium/calmodulin-dependent protein kinase type IV (Homo sapiens). Conditions: at 1 µM.
Assay [6] has as its target T2, Serine/threonine-protein kinase Chk1 (Homo sapiens) (UniProt O14757).
T2 sequence (whole entry): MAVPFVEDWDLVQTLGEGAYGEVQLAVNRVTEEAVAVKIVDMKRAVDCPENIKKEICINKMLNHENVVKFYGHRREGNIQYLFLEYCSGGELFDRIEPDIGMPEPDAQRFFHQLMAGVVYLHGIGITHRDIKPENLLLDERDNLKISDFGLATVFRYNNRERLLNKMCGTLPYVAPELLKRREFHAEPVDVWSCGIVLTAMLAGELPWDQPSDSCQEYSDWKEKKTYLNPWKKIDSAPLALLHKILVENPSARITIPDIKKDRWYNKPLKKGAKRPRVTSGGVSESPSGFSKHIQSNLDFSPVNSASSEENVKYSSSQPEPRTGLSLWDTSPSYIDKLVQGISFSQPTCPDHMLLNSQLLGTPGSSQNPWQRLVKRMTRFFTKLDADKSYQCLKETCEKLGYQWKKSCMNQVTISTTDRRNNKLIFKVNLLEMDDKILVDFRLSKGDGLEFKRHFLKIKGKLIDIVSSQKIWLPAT
The settings on record: at 0.1 µM.

Assay [7] deals with T2, Serine/threonine-protein kinase Chk1 (Homo sapiens). Conditions: at 1 µM.
Assay [8] has as its target Serine/threonine-protein kinase Chk2 (Homo sapiens) (UniProt O96017). The settings on record: at 0.1 µM.
For assay [9] the target is unchanged. The settings on record: at 1 µM.
Assay [10] has as its target Death-associated protein kinase 1 (Homo sapiens) (UniProt P53355). The settings on record: at 0.1 µM.
The target is the same in assay [11]. Conditions: at 1 µM.
Assay [12] concerns the target T3, Serine/threonine-protein kinase DCLK2 (Homo sapiens) (UniProt Q8N568).
T3 sequence (whole entry): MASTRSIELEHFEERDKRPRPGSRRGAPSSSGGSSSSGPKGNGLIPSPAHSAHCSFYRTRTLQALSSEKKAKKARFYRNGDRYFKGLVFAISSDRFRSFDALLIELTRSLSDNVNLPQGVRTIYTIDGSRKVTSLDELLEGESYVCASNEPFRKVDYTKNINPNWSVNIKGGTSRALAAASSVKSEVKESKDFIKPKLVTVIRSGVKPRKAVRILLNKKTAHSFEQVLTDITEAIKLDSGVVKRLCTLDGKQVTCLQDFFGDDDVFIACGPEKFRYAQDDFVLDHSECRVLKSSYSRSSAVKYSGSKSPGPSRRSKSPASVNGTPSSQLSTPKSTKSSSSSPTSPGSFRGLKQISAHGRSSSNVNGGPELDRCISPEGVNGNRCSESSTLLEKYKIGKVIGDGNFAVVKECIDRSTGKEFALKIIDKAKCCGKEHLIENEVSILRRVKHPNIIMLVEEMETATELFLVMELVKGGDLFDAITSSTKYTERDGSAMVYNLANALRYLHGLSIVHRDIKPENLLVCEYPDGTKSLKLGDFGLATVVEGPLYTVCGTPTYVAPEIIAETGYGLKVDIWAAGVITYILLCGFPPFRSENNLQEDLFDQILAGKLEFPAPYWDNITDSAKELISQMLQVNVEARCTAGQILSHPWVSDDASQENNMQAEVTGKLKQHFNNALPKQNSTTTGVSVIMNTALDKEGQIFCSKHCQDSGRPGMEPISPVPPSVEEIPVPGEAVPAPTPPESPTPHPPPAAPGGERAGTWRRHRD
The settings on record: at 0.1 µM.

In assay [13] the target is T3, Serine/threonine-protein kinase DCLK2 (Homo sapiens). Conditions: at 1 µM.
Assay [14] deals with MAP kinase-activated protein kinase 2 (Homo sapiens) (UniProt P49137). The settings on record: at 0.1 µM.
MAP kinase-activated protein kinase 2 (Homo sapiens), sequence (P49137 whole entry, looked up): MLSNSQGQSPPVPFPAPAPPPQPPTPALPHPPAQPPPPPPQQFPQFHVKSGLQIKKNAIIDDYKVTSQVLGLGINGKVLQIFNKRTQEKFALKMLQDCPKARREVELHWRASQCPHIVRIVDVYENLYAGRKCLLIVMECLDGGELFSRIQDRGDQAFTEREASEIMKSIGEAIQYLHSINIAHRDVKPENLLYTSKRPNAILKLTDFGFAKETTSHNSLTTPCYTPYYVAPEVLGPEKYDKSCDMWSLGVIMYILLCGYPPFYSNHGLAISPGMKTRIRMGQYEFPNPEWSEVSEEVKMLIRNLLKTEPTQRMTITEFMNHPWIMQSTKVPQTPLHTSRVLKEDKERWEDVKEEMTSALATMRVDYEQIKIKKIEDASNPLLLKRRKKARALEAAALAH
The target is the same in assay [15]. The settings on record: at 1 µM.
The target in assay [16] is MAP kinase-activated protein kinase 3 (Homo sapiens) (UniProt Q16644). The settings on record: at 0.1 µM.
MAP kinase-activated protein kinase 3 (Homo sapiens), sequence (Q16644 whole entry, looked up): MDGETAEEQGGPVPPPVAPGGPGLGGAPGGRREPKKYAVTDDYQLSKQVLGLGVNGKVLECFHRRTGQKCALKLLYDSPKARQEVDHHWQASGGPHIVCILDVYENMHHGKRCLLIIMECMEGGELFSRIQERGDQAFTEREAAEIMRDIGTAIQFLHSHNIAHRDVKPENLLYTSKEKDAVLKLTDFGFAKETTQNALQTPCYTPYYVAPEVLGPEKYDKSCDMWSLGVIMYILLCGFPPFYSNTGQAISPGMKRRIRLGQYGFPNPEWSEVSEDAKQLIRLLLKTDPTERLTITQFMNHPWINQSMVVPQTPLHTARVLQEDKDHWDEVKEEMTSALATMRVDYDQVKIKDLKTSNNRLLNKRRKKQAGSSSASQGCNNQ
Assay [17] has the same target. Conditions: at 1 µM.
The target of assay [18] is Serine/threonine-protein kinase MARK1 (Homo sapiens) (UniProt Q9P0L2). The settings on record: at 0.1 µM.
Serine/threonine-protein kinase MARK1 (Homo sapiens), sequence (Q9P0L2 whole entry, looked up): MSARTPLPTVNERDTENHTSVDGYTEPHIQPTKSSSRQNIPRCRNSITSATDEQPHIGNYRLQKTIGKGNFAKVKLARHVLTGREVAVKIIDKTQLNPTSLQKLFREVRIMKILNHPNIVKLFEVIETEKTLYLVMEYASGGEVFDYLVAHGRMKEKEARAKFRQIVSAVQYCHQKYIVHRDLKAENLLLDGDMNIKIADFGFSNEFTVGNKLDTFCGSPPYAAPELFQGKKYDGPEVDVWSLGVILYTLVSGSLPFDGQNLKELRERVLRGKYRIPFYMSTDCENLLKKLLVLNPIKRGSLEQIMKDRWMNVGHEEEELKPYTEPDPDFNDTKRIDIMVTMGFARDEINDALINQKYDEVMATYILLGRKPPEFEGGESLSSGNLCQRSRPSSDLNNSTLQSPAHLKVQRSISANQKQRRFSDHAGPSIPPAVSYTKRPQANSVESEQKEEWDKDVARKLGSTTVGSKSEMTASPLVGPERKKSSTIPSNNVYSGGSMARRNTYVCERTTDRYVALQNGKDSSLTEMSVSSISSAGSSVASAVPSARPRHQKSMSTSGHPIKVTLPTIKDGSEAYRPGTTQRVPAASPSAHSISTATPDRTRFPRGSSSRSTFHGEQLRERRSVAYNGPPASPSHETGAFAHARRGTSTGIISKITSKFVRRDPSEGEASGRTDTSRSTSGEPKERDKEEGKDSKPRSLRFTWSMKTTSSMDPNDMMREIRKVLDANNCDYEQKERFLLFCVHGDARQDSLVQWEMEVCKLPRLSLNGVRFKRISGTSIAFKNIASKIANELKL
Assay [19] shares this target. The settings on record: at 1 µM.
For assay [20], the target named is MAP/microtubule affinity-regulating kinase 3 (Homo sapiens) (UniProt P27448). Conditions: at 0.1 µM.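 Note: mean percent inhibition of MARK3 kinase activity, measured within the GSK PKIS screening panel.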
MAP/microtubule affinity-regulating kinase 3 (Homo sapiens), sequence (P27448 whole entry, looked up): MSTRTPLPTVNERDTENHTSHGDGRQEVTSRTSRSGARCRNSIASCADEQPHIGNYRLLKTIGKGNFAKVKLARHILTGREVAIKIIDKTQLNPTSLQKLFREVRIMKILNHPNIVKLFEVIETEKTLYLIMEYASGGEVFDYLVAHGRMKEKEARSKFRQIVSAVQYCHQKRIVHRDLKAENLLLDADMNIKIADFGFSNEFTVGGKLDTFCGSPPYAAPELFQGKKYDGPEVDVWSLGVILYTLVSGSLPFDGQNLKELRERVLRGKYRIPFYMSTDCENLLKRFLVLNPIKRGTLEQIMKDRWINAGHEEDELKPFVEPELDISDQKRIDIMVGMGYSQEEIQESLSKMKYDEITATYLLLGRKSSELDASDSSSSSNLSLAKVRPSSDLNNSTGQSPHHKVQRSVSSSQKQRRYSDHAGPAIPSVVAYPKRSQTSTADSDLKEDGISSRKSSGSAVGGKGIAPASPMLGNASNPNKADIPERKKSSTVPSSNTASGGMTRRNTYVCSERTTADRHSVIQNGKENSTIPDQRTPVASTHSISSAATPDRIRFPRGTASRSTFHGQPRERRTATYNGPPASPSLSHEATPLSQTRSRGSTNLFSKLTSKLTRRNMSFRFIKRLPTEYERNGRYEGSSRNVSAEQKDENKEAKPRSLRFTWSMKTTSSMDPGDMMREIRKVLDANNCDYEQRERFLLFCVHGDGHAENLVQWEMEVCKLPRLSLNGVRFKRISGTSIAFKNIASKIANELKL

Calcium/calmodulin-dependent protein kinase type II subunit delta (Homo sapiens), sequence (Q13557 whole entry): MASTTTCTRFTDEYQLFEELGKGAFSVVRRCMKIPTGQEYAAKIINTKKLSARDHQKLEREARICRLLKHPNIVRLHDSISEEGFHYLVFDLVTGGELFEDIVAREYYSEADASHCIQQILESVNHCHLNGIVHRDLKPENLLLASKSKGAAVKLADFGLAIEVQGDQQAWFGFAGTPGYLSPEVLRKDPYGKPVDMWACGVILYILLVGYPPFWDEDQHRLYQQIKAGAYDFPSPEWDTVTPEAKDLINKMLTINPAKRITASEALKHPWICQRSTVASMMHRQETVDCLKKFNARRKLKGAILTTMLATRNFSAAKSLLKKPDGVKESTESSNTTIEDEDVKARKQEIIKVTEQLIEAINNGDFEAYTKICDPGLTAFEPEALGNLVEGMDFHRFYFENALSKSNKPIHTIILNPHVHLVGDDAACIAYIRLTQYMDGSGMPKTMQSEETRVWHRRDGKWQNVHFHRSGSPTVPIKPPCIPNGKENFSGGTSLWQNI
Death-associated protein kinase 1 (Homo sapiens), sequence (P53355 whole entry, looked up): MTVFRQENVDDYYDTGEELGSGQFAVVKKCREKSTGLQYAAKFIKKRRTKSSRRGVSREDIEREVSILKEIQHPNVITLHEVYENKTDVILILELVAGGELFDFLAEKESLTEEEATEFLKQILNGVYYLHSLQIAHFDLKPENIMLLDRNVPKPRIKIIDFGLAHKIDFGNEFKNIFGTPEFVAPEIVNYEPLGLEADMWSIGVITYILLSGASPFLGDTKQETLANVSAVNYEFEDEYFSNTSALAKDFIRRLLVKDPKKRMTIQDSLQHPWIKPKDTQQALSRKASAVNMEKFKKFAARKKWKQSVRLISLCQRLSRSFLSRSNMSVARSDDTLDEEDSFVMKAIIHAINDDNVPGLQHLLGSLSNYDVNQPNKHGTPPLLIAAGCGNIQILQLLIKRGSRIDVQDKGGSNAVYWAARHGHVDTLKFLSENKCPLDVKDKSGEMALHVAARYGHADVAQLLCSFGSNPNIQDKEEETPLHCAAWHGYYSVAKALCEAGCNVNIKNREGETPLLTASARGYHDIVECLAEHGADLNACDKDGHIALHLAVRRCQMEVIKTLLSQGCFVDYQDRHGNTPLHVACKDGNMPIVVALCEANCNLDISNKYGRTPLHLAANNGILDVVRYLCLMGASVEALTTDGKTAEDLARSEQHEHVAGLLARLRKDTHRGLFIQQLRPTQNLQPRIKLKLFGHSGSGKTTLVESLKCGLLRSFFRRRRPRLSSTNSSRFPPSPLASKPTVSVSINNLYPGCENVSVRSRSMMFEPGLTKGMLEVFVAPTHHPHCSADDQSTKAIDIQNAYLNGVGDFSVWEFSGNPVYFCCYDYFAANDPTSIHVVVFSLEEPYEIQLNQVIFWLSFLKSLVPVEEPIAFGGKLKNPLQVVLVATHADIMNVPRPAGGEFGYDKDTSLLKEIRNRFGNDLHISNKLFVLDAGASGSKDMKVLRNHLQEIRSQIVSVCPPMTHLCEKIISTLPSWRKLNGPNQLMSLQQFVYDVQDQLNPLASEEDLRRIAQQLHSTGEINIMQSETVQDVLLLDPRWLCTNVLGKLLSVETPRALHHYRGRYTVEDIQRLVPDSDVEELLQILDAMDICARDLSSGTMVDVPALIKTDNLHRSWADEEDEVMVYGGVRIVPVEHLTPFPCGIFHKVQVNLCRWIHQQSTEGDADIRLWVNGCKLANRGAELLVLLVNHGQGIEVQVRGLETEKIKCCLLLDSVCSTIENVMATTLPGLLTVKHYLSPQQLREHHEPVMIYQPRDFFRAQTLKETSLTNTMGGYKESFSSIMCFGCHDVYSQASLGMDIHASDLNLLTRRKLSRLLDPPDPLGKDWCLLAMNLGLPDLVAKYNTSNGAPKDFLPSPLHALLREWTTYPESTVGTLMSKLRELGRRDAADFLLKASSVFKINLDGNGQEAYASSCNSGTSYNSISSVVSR
Calcium/calmodulin-dependent protein kinase type II subunit alpha (Homo sapiens), sequence (Q9UQM7 whole entry): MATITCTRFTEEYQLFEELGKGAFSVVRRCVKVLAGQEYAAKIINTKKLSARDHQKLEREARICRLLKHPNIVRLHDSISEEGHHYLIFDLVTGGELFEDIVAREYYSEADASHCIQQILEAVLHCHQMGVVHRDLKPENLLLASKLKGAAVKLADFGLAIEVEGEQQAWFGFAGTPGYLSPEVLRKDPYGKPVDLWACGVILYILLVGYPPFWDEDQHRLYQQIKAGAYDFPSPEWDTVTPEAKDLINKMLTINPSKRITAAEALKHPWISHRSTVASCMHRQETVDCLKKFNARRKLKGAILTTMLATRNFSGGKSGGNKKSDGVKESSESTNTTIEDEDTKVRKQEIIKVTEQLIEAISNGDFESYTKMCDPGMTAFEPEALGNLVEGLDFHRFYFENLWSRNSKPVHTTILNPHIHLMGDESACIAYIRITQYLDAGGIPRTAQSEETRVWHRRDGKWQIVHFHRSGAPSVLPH

On to `O=S(=O)(CCNCc1ccc(-c2ccc3ncnc(Nc4ccc(OCc5cccc(F)c5)c(Cl)c4)c3c2)o1)c1ccccc1`, for which the inhibition in assay [1] is 2.35%; in assay [2] it was 3.72%; in assay [3], 4.42%; in assay [4] it was -0.6%; in assay [5] it was 0.28%; in assay [6], 7.26%. Further, the inhibition was found to be 10.1% in assay [7]; 2.55% in assay [8]; 3.38% in [9]; 8.91% in [10]; 6.96% in assay [11]; 1.44% in [12]. Besides, the inhibition turned out to be 2.85% in assay [13]; 2.31% in assay [14]; 2.57% in assay [15]; 7.71% in assay [16]; 7.76% in assay [17]; 3.69% in assay [18]. Moreover, the inhibition came to 5.01% in assay [19] and 3.94% in assay [20].
For the compound `FC(F)(F)c1cccc(-c2nn3ncccc3c2-c2ccnc(Nc3ccc4c(c3)OCCO4)n2)c1`, the inhibition came to 2.43% in assay [1]; 1.59% in assay [2]; 3.33% in assay [3]; 0.49% in assay [4]; 0.92% in assay [5]; 1.89% in assay [6]. The inhibition in assay [7] was 2.98%; in [8], 1.74%; in assay [9], 3.43%; in [10], 2.28%; in [11], 4.46%; in assay [12], 0.29%. The inhibition in assay [13] was -0.51%; in assay [14], 0.54%; in assay [15], 0.88%; in assay [16], 12.3%; in [17] it was 31.9%; in assay [18] it was 2.64%. The results for the inhibition in assay [19] and in assay [20] were 3.63% and 2.14%, respectively.
Take `[O-][S+]1CCN(Cc2ccc(-c3ccc4ncnc(Nc5ccc(OCc6cccc(F)c6)c(Cl)c5)c4c3)o2)CC1`: the inhibition in assay [1] came to 0.16%; in assay [2] it was 2.62%; in assay [3], 3.95%; in [4], 0.28%; in [5], 2.28%; in [6], 7.38%. Besides, the inhibition in assay [7] came out at 10.6%; in assay [8], 1.91%; in assay [9], 3.16%; in assay [10] it was 6.57%; in [11] it was 6.25%; in [12], 0.51%. Besides, the inhibition stood at 2.24% in assay [13]; 1.68% in [14]; 1.59% in [15]; 7.01% in assay [16]; 7.37% in assay [17]; 4.1% in assay [18]. The inhibition stood at 3.65% in assay [19] and 3.31% in [20].
In the case of `CCCN(CCS(C)(=O)=O)Cc1ccc(-c2ccc3ncnc(Nc4ccc(OCc5cccc(F)c5)c(Cl)c4)c3c2)o1`, the inhibition in assay [1] turned out to be 0.76%; in assay [2], 1.58%; in [3] it was 1.84%; in assay [4], 1.01%; in [5], 2.17%; in assay [6], 7.57%. For the same compound, the inhibition came out at 6.58% in assay [7]; 5.44% in assay [8]; 6.1% in [9]; 8.24% in assay [10]; 8.65% in assay [11]; 0.95% in [12]. Moreover, the inhibition in assay [13] was 0.44%; in [14] it was 3.34%; in assay [15], 3.18%; in assay [16], 7.91%; in assay [17], 7.63%; in assay [18], 0.08%. In addition, the inhibition in [19] was 0.29%; in assay [20], -1.25%.
On to `COc1cccc(-n2ncc3c(N/N=C/c4ccc(F)cc4)ncnc32)c1`, for which the inhibition in [1] was 3.26%; in assay [2] it was 3.08%; in [3], 3.49%; in [4] it was -2.69%; in [5] it was -2.57%; in assay [6], 2.07%. Besides, the inhibition was 5.65% in assay [7]; 2.49% in [8]; 3.64% in assay [9]; 4.6% in [10]; 5.45% in assay [11]; 1.07% in assay [12]. The inhibition in assay [13] is 0.2%; in assay [14], 1.96%; in assay [15], 2.72%; in assay [16] it was 3.14%; in assay [17], 3.2%; in [18] it was 3.33%. For the same compound, the inhibition came to 5.14% in assay [19] and 4.91% in [20].
`CCc1nn2ncccc2c1-c1ccnc(NC2CC2)n1`: the inhibition turned out to be 3.03% in assay [1]; 2.51% in [2]; 4.18% in assay [3]; 3.71% in assay [4]; 2.48% in assay [5]; 2.02% in assay [6]. Further, the inhibition in assay [7] is 2.69%; in assay [8], 1.64%; in assay [9], 3.66%; in assay [10], 3.5%; in assay [11] it was 1.38%; in assay [12], -1.54%. The inhibition in assay [13] stood at 2.15%; in [14], 1.44%; in assay [15], 2.07%; in assay [16], 1.73%; in assay [17] it was 2.3%; in [18] it was 0.89%. The inhibition came to 2.47% in assay [19] and 0.47% in assay [20].
As to `CCn1c(-c2nonc2N)nc2cnc(Oc3cccc(NC(=O)c4ccc(N(C)C)cc4)c3)cc21`, the inhibition in assay [1] is 5.87%; in assay [2] it was 1.23%; in assay [3], 17.3%; in [4], 0.01%; in assay [5] it was 1.14%; in [6], 0.31%. The inhibition in assay [7] is 5.78%; in assay [8], 1.31%; in [9], 8.31%; in [10], 1.42%; in [11], 0.59%; in [12] it was 0.41%. Moreover, the inhibition came out at 0.72% in [13]; 1.12% in assay [14]; 0.16% in assay [15]; 2.53% in [16]; 2.85% in [17]; 2.53% in assay [18]. For the same compound, the inhibition amounted to 10.8% in [19] and 2.76% in assay [20].
